Measured values taken from PubChem BioAssay AID463254 (National Center for Advancing Translational Sciences (NCATS), 2010).
Hit rate of the full screen: of about 330,000 compounds, about 40 (0.01%) were called active. The call rests on the fitted dose curve; in most records, active means well fitted inhibition curve with a large enough effect; inconclusive means small, poorly fitted or top-dose-only effect, or effect the other way; inactive means flat fitted curve, though single readings scatter. Only a selection was taken, and actives are over-represented in it overall.

The molecules below were run against Ubiquitin carboxyl-terminal hydrolase 2 (Homo sapiens) (UniProt O75604) (assay: qHTS Assay for Inhibitors of Ubiquitin-specific Protease USP2a Using CHOP2 as the Reporter). Settings: USP2 core, Ub-CHOP2 coupled fluorogenic reporter, 485/531; series mostly up to 38.3 µM.
Ubiquitin carboxyl-terminal hydrolase 2 (Homo sapiens), sequence (O75604 whole entry, looked up): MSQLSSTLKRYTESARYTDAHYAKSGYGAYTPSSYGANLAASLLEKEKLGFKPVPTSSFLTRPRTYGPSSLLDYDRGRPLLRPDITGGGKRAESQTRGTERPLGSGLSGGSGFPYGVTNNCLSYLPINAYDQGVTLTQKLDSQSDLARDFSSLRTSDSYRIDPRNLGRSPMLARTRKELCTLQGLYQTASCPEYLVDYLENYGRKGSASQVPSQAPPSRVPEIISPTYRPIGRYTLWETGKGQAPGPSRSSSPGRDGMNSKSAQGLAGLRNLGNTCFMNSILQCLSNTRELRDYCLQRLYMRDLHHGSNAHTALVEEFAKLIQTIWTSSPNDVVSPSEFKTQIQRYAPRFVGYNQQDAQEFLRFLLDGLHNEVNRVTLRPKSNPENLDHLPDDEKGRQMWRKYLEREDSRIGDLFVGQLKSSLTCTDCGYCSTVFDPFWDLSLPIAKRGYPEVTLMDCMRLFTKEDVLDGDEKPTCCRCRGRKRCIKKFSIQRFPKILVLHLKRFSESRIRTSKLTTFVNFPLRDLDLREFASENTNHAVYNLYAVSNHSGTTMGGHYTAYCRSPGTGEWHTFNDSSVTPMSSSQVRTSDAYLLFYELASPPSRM
In short: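 Cell-free coupled assay: 10nM USP2 core preincubated 30min RT with compound in Tris-HCl pH 8.0/CaCl2/CHAPS buffer, then 25nM Ub-CHOP2 and 25nM reporter substrate; fluorescence (Ex 485/Em 531) read after 60min RT, normalized to NEM inhibition, concentration-response curves fitted.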

Activity change, negative = inhibition, inactive:
COc1cc2c(C(=O)N3CCN(C)CC3)c(CSc3ccccc3)n(C)c2cc1Br
COc1cc(OC)cc(C(=O)N[C@H](C(=O)OCC(=O)NC(C)c2ccccc2)C(C)C)c1 (stereo partly drawn)
CC1CCc2c(nc3ncnn3c2Nc2ccc(OC(F)(F)F)cc2)C1 (stereo not drawn)
CCn1cc(C(=O)NCc2ccc(OC)cc2OC)c(=O)c2ccc(C)nc21
C=CC(COCc1ccccc1)N(Cc1ccccc1)S(=O)(=O)c1ccccc1Br (stereo not drawn)
N#CCC(=O)Nc1ccc(C(=O)OCC(=O)Nc2sc3c(c2C#N)CCCC3)cc1
CSC1=NCCN1C(=O)c1ccc(S(=O)(=O)N2CCOCC2)cc1
Cc1ccc(C(=O)N/C(=C/c2ccco2)C(=O)NCCc2c[nH]c3ccccc23)cc1C
O=C(NC(=S)Nc1cccc(-c2ccc(CO)o2)c1)c1cccs1
Cc1cccc(NC(=O)N(Cc2cc3cc(C)cc(C)c3[nH]c2=O)CC2COCCO2)c1 (stereo not drawn)
Cn1c(=O)c2cc(S(=O)(=O)NCCC(=O)Nc3ccc(F)cc3F)ccc2n(C)c1=O
Cc1cc(NC(=O)CN2CCCCC2C)nc2c1c(=O)oc1ccccc12 (stereo not drawn)
CC(C)CC1NC(=O)c2cc(Cl)ccc2-n2c1nc1ccccc1c2=O (stereo not drawn)
Cc1ccc(S(=O)(=O)Nc2nc(N)n(-c3ccccc3)n2)cc1
O=C(COC(=O)c1cccc(Cl)c1)NC1CCCCCCC1
O=C(Nc1cccc(Cl)c1)c1cncn1-c1ccc(F)cc1
COc1ccc(Nc2ncc(C(=O)N3CCN(c4ccccc4OC)CC3)c3ccccc23)cc1
COc1ccc(NC(=O)CN(C)C(=O)c2cccc(S(=O)(=O)N3CCN(c4ccccc4)CC3)c2)cc1
Cc1csc(Nc2ccc(Cl)cc2)[n+]1-c1ccc(Cl)cc1
Cc1ccc(NC2=C(Cl)C(=O)OC2OC(=O)c2ccccc2C)cc1 (stereo not drawn)
Cc1ccc(NC(=O)CCC(=O)c2ccc(Br)cc2)cc1
COc1ccc(C(=O)N2CCc3cc(OC)c(OC)cc3C2c2cccc([N+](=O)[O-])c2)cc1 (stereo not drawn)
CCOC(=O)c1sc(NC(=O)CSc2nc3c(c(=O)n2-c2ccccc2)SCC3)c(C(=O)OCC)c1C
CCC(=O)Nc1c(S(=O)(=O)c2ccccc2)c2nc3ccccc3nc2n1Cc1ccccc1
CC1COC2C(O1)N(S(C)(=O)=O)CCN2S(C)(=O)=O (stereo not drawn)
COc1ccc(CS(=O)/C(Cl)=C(/Cl)C(=O)Nc2ccc(OC)nc2)cc1 (stereo not drawn)
CCOC(=O)c1c(CNCc2ccccc2F)c2sc(C)cc2n1C
COc1cc(C)c(S(=O)(=O)N2CCOCC2)c(C)c1C
CC(=O)c1c(OCC(=O)N(C)C2CCCCC2)ccc2c(C)cc(=O)oc12
CC(C)[C@@H]1NC(=O)c2cc([N+](=O)[O-])cc(I)c2NCCC[C@@H](C(=O)NC(CC(=O)O)C(N)=O)NC(=O)[C@H](CO)NC1=O (stereo partly drawn)
O=C(O)c1cc2c(cc1NC(=O)c1c(F)cccc1Cl)OCCCO2
CCOc1ncccc1C(=O)NNC(=O)c1cccc(S(=O)(=O)Nc2ccccc2OC)c1
CC(C)CN(C(=O)CSc1nncn1C)C1CCS(=O)(=O)C1 (stereo not drawn)
CCN(CC)C(=O)CSC(Nc1cccc(F)c1)=C(C#N)C#N
CCN(CC)C(=O)CSc1nnc(-c2ccc(S(=O)(=O)NCc3ccccc3Cl)cc2)o1
Cc1nc(SC(C)C)[nH]c(=O)c1Cc1ccccc1
Cc1cc(C)c(NC(=O)CSc2nc3ccncc3[nH]2)c(C)c1
COc1ccc2c(c1OC)C(=O)c1ccccc1C2=O
O=C(CCc1nnc(Cc2ccc3c(c2)OCO3)o1)NCCc1ccccc1Cl
O=[N+]([O-])c1cc([N+](=O)[O-])c2cccnc2c1O
COc1cccc(CNS(=O)(=O)c2csc(C(N)=O)c2)c1
Cc1c([N+](=O)[O-])c(N)nn1C
CSc1nc(-c2ccco2)nn1C(=O)c1ccccc1Cl
CCOc1ccc(NC(=O)CCNC(=O)c2ccc(Br)cc2)cc1
CC(=O)O[C@H]1CC[C@@]2(C)[C@@H](CC[C@@H]3[C@@H]2CC[C@]2(C)[C@@H](C(C)(C)O)C[C@@H]32)C1
Cc1sc(NC(=O)C2C3CCC(O3)C2C(=O)O)c(C(=O)OC(C)C)c1-c1ccc(Cl)cc1 (stereo not drawn)
CN(CCO)c1ccc(/C=N/Nc2nncc3ccccc23)cc1
Cc1ccc(C(=O)Nc2nnc(C3=COCCO3)o2)cc1C
